# Shown are actives, neighbours in structure and some others; about 6.2% of the full set was active somewhere.
# Lassa entry inh – qHTS for Inhibitors of binding or entry into cells for Lassa Virus; AID 540256, 2011; hit rate 1.2% among 300,000; Lassa virus pseudotype entry inhibition, cell reporter; Potency, µM (doses to about 37.9 µM), for the others: at the highest dose activity change, negative = inhibition, most hits filed as inhibitors; calls by dose curve; tested in HEK293 cells; also: potency is read from the fitted curve at half-maximal effect; nearly all actives have a fitted effect of over 50% in size
# Marburg entry inh – qHTS for inhibitors of binding or entry into cells for Marburg Virus | Potency, µM (doses to about 37.8 µM), for the others: top-dose activity change, negative = inhibition, hits mostly inhibitors | Marburg virus pseudotyped entry inhibition, cell reporter | hit rate 1.8% among 300,000; calls by dose curve; tested in HEK293 cells; also: potency is read from the fitted curve at half-maximal effect
# FMDV inh – High Throughput Screening for Foot and Mouth Disease Virus Antivirals; FMDV antiviral cell-based qHTS; Potency, µM (series often up to 57.9 µM), inactives show at the top dose activity change, negative = inhibition, usual class: inhibitors; hit rate 1.2% among 410,000; AID 1159524, 2015; calls by dose curve; tested in HEK293T cells; also: read-out not given here; potency is read from the fitted curve at half-maximal effect; nearly all actives have a fitted effect of over 45% in size
# HCMV antiviral – qHTS Assay for inhibitors of the human cytomegalovirus (HCMV); HFF cells, HCMV-luciferase reporter, 72 h; active compounds read low; AID 1259415, 2018; activity change, negative = inhibition, % at 57.5 µM; hit rate 4.5% among 410,000; in the data active = activity change below about -60%; inconclusive = no clear call, values can overlap the other calls; inactive = above about -39%
#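 HFF cells seeded 16 h at 37C, treated with compounds, infected with luciferase-reporter HCMV at MOI 1 PFU/cell; luciferase read at 72 h post infection, normalized to buffer-only and Salinomycin controls.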
# * marks the source's active call; other numbers are inactive results; ? = inconclusive; . = no result shown; + = active, no number; ! = not active in a repeat; [ ] = dose if it differs, or a comment. % is scaled to controls: 0 for no effect and ±100 for the full control effect.
SMILES,Lassa entry inh,Marburg entry inh,FMDV inh,HCMV antiviral
Cc1[nH]nc2c1-c1nc3ccccc3nc1C(C)(C)C2,?,?,?,-74.3*
O=C(Nc1ccc2nc(SCC(=O)N3CCc4ccccc43)sc2c1)c1ccc(F)cc1,-1.5%[46.1 µM],2.3%[46.1 µM],0.0%,-62.5*
O=C(Nc1ccc(Cl)cc1)C1CCCCN1S(=O)(=O)c1ccccc1 (centres undefined),-18.1%,?,?,-100.7*
O=C(Nc1sc2c(c1C(=O)O)CCCC2)c1ccc(Cl)cc1,7.94µM*,6.31µM*,6.8%,16.9
CC1CCc2c(cc(-c3ccccc3)n2-c2ccc(C(=O)NC(C)C)cc2)C1 (centres undefined),?,.,-26.8%,-99.2*
Cc1cccc2sc(N(CCCN(C)C)C(=O)c3ccc(C(=O)c4ccccc4)cc3)nc12,-28.8%[46.1 µM],?,-6.5%,-72.2*
O=C(NN1C(=O)C2C3c4ccccc4C(c4ccccc43)C2C1=O)c1ccccc1 (centres undefined),-2.0%,13.3%,-19.6%,-16.6
Clc1cccc(C[n+]2cc(-c3ccccc3)n3c2CCC3)c1,2.8%,?,-5.2%,-70.0*
CCOc1ccccc1OCC(=O)Nc1nnc(COC)s1,9.1%,-11.6%,16.7%,-102.2*
COc1ccccc1C(=O)NCCC(=O)N1CCN(S(=O)(=O)c2ccc(Cl)cc2)CC1,.,.,-19.7%,0.0
CCOc1ccc(NC(=O)CSc2nc3ccsc3c(=O)n2CCCCCC(=O)O)cc1,-24.0%[46.1 µM],.,-0.9%,+!
Cc1cccc(C)c1NC(=O)C1(C)CSCC(=O)N1C1CCN(Cc2ccccc2)CC1 (centres undefined),.,.,-11.7%,-68.3*
COc1cccc(C2=Nn3c(nnc3-c3ccccc3O)SC2)c1,-15.4%,-27.2%,2.9%,59.8
Cc1nnc(SC(C)C(=O)N2CCc3ccccc32)s1 (centres undefined),2.9%,?,0.0%,-32.9
Cc1ccccc1-n1c(-c2ccco2)n[nH]c1=S,11.2%,?,-11.6%,9.1
CC(=O)Nc1ccc(C2=NNC(=Nc3cccc(S(=O)(=O)N(C)C)c3)SC2)cc1,.,.,-14.4%,.
Cc1cc2c(cc1C)C(c1ccccc1OC(C)C)CC(=O)N2 (centres undefined),?,1µM*,-12.9%,18.1
Cc1sc2ncnc(Nc3ccc(O)cc3)c2c1C,-17.2%,-26.0%,-1.5%,-32.4
O=C(Nc1cccc(NC(=O)c2sc3ccccc3c2Cl)c1)c1ccco1,0.5%,?,0.0%,?
COCC(=O)Nc1nc(-c2ccc(-c3ccccc3)cc2)cs1,?,4.4%,-1.7%,5.2
Cc1ccc(S(=O)(=O)C2(C(=O)Nc3cccnc3)CC2)cc1,.,.,-14.9%,12.9
O=c1[nH]c(=O)n(-c2cccc3ccccc23)c(O)c1/C=N/N1CCCCC1c1cccnc1 (centres undefined),.,0.3%,-8.0%,-1.6
Clc1ccccc1-c1nnc(SCc2nc(-c3ccccc3)no2)n1-c1ccccc1,?,?,25.1µM*,?
CC(C)(O)C#Cc1ccc([C@@H]2C[C@H]3CN(c4ccccc4)C(=O)[C@]34CCCN24)s1,?,?,-18.1%,-99.2*
CCN(CC)S(=O)(=O)c1cccc(C(=O)N/N=C/c2ccc(O)c(O)c2O)c1,5.7%,0.5%,?,34.4
SMILES,Lassa entry inh,Marburg entry inh,FMDV inh,HCMV antiviral
O=c1nc2sc3ccccc3n2c(=O)n1-c1ccc(Cl)c(Cl)c1,0.7%[46.1 µM],15.7%[46.1 µM],23.0%,5.0
CCCc1c(-c2cccc(F)c2)ncn1Cc1ccccc1OC,.,.,-1.3%,-16.2
C#CCN1C=CC(=O)[C@@H](OC(=O)Nc2ccc(Cl)cc2)[C@H]1c1ccccc1Br,.,.,-17.0%,25.1
CC(=O)Nc1ccc(S(=O)(=O)N2CCN(S(=O)(=O)c3ccc(NC(C)=O)cc3)CC2)cc1,1.2%[46.1 µM],10.1%[46.1 µM],-17.4%,.
C/C(=N\NC(=O)Cc1c[nH]c2ccccc12)c1ccc2ccccc2c1,3.98µM*,?,11.6%,81.0
O=C(Nc1ccc(Cl)cc1)c1cnn2c1NC(c1ccccc1)=CC2c1ccccc1 (centres undefined),15.8%[46.1 µM],.,-8.0%,-102.2*
CCOc1cc(N2CCOCC2)c(OCC)cc1NC(=O)Cc1ccccc1OC,-23.3%,2.9%,-0.6%,-61.0*
Cc1[nH]c2ccccc2c1C(=O)C(=O)N1CCN(c2ccccc2Cl)CC1,-23.1%[46.1 µM],?,-10.8%,-17.6
CC(C)C[C@H]1CN=C(N(C)C)N1CCc1cccc(F)c1,.,.,3.8%,-14.4

# Compound activity from PubChem.
